This is a sample that favours compounds with a hit; in the whole collection about 3.2% have one here.
LMP1 NFkB inh: Epstein-Barr LMP1 NF-kappaB reporter inhibition; 350,000 tested, 0.69% active; AID 504558; inhibition, % at 12.5 µM; LMP1-induced NF-kappaB luciferase reporter cells, luminescence; in the data active = inhibition above about 41%; inconclusive = no clear call, values can overlap the other calls;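 note: 0% = neutral control wells and 100% = reference inhibitor control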
LGR2 antag: Drosophila LGR2 receptor signaling inhibition; HEK293 LGR2, CRE-luciferase, bursicon-stimulated, 4 h; inhibition, % at 9.99 µM; 380,000 tested, 0.35% active;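 active = drop in luminescence signal, shown as inhibition above about 50% in the replicate tests, limit read from the data, passing the limit was not always enough; inconclusive = probably only some replicates passing the limit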;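 note: agonist challenge used bursicon conditioned medium at about half maximal strength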
TROY signal inh: blocks TROY-dependent signaling in reporter cells. Q293 LMP1-TROYcd NF-kB luciferase reporter, 4 h. inhibition, % at 10 µM. 360,000 tested, 0.98% active;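 active = compounds whose plate-normalised and pattern-corrected inhibition of the luciferase reporter signal at the single screening dose is 50% or more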
EWS-Fli inh: inhibitors of EWS/Fli oncoprotein transcriptional activity; A673 NR0B1-luciferase reporter, viability-normalised; inhibition, % at 12.6 µM; 350,000 tested, 0.67% active;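 active = mean inhibition of at least 50% after viability correction, with every replicate also passing that limit; inconclusive = mean reaches 50% but only one of two replicates passes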;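 note: firefly luciferase signal divided by Alamar Blue viability fluorescence both relative to DMSO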
TWEAK-Fn14 inh: blocks TWEAK-Fn14 interaction in a reporter cell assay; inhibition, % at 10 µM; TWEAK-stimulated Fn14 reporter cells, luciferase luminescence, 8 h; AID 1159606; 360,000 tested, 2% active; in the data active = inhibition above about 50%
PAX8 reporter: PAX8 transcriptional activity inhibition | RMG-I TPO-luciferase reporter, SteadyGlo, 24 h | inhibition, % at 12.6 µM | 360,000 tested, 1.2% active | AID 652154;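 active = mean replicate inhibition at least 60% with every replicate also reaching 60%; inconclusive = only one of the two criteria is met; inactive = mean below 60% and not all replicates reaching 60%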;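 note: luciferase light reporting Pax8 driven TPO promoter activity; plate controls were median of neutral control wells for no effect and mitoxantrone controls for full effect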
Numbers without * were called inactive; ? = inconclusive; · = no result shown; ! = not active in a repeat.

SMILES | LMP1 NFkB inh | LGR2 antag | TROY signal inh | EWS-Fli inh | TWEAK-Fn14 inh | PAX8 reporter
CCC(=NCc1ccco1)c1c(C(F)(F)F)[nH]n(-c2nc3ccccc3s2)c1=O | 15 | · | -29 | · | 87* | -84
COc1cccc(NC(=O)N(C)C[C@@H]2Oc3ncc(C#Cc4ccc(F)cc4)cc3C(=O)N([C@H](C)CO)C[C@H]2C)c1 | · | -5 | · | 10 | · | ·
COc1cc(OC)c(OC)cc1CNCCNC(=O)c1ccco1 | -3 | 6 | 5 | -1 | 96* | -12
COc1ccc(CCNC(=O)COC(=O)c2cccs2)cc1 | -8 | -4 | -25 | -1 | -6 | 83*
O=C(Nc1nccs1)c1sc2ccccc2c1Cl | -4 | · | 0 | · | 67* | ·
COc1ccc2c3c([nH]c2c1)[C@H](CO)N(C(=O)c1ccccn1)CC31CCN(C(=O)C2CCCC2)CC1 | · | -14 | · | 3 | · | 3
CCCCP(=O)(CCCC)CCP(=O)(c1ccccc1)c1ccccc1 | -1 | -10 | 7 | -9 | -1 | -11
Cc1ccc(C(=O)c2ccc(O)cc2)cc1C | -8 | · | -47 | · | -9 | -60
Cc1noc(C)c1S(=O)(=O)Nc1ccc2c(c1)C(=O)N([C@H](C)CO)C[C@@H](C)[C@@H](CN(C)C(=O)Nc1cccc3ccccc13)O2 | · | 18 | · | 4 | · | ·
CN(C)S(=O)(=O)N1CCC(Oc2cccc(C(=O)NC3CCCCC3)c2)CC1 | 16 | -2 | 8 | 8 | 23 | 10
CCCCCCn1cc(CN2CC(N3CCN(CCO)CC3)CS2(=O)=O)nn1 (stereo not drawn) | · | -16 | -1 | 0 | 108* | -1
CNC(=O)C[C@@H]1CC[C@H]2[C@H](COc3ccc(NC(=O)Nc4ccccc4)cc3C(=O)N2C)O1 | · | 8 | · | -2 | · | 13
Cc1cnc(NC(=O)CN2CCN(c3ccccn3)CC2)s1 | -54 | 37 | -26 | · | 0 | 68*
CCN(CC)CC(C)(C)C(=O)/C=C/c1ccc(/C=C/C(=O)C(C)(C)CN(CC)CC)cc1 | 91* | 103* | 44 | 71* | 102* | 123*
COC(=O)c1cc(NC(=O)Nc2cccc(Cl)c2)ccc1Cl | 1 | 7 | 37 | -9 | 78* | ·
C[C@H]1CN([C@@H](C)CO)C(=O)Cc2cc(NC(=O)Cn3cnnn3)ccc2O[C@@H]1CN(C)Cc1ccc2c(c1)OCO2 | · | 11 | · | 3 | · | -1
C[C@@H]1CN([C@H](C)CO)S(=O)(=O)c2ccc(-c3ccccc3)cc2O[C@H]1CN(C)S(C)(=O)=O | · | 4 | · | -3 | · | ·
COC(=O)c1c(NC(=O)/C=C/C(=O)O)sc(Cc2ccccc2)c1C | 3 | · | 20 | · | 31 | ·
COc1ccc2[nH]c(=O)c(CN(CCN3CCCC3)C(=O)Nc3ccccc3Cl)cc2c1 | 20 | · | 15 | · | 5 | ·
CC1CC(C)(C)NC(=S)N1CCCC(=O)Nc1ccc(Cl)cc1 (stereo not drawn) | 1 | 21 | 3 | 9 | 29 | -1
NC1=NC(=O)NC1(c1ccccc1)c1ccccc1 | 48* | -13 | 2 | -4 | 18 | 12
CN(C)CCCN1c2ccccc2Sc2ccc(Cl)cc21 | 49*! | 16 | -10 | 5 | -5 | 2
Cc1ccccc1C(=O)Nc1c(C(=O)N2CCCC2)cnn1-c1ccccc1 | 3 | 12 | -8 | -7 | 10 | ·
CCCN1[C@@H]2Cn3c(ccc(-c4ccccc4)c3=O)[C@H]1[C@@H](C(=O)NCC)[C@@H]2CO | · | 7 | · | 10 | · | -15
Cc1ccc(C(C)C)c(OCC(=O)NN2C(=O)c3ccccc3C2=O)c1 | 0 | -5 | -5 | 13 | 3 | 7
Cc1noc(C)c1S(=O)(=O)N(C)C[C@H]1OCCCC[C@H](C)Oc2ccc(NC(=O)Nc3ccc4c(c3)OCO4)cc2C(=O)N([C@@H](C)CO)C[C@@H]1C | · | 11 | · | -5 | · | -9
Cn1c(/C=C/c2ccccc2)nc2ccccc2c1=O | -18 | -70 | -48 | -105 | -16 | -47
C=C(C)COc1ccc(-c2n[nH]c(C)c2-c2ccc(OC)c(OC)c2)c(O)c1 | 4 | -5 | 27 | 61* | -8 | 27
